From PubChem BioAssay (Tox21)
Inconclusive results are not listed. Calls of active or inactive are those of the source. Unless noted, the call rests on the fitted dose curve; in most records, active means well fitted curve in the direction sought with a large enough effect in the repeat runs; inconclusive means weak or mixed curves; inactive means no such curve, though single readings can be large; an effect the other way counts as inactive or inconclusive.

Experiments:
[1] = qHTS assay to identify aromatase inhibitors - cell viability counter screen (AID 743084);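 further: cells stimulated with testosterone during compound exposure; nearly all actives have a fitted effect of over 55% in size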
[2] = target: Aryl hydrocarbon receptor (Homo sapiens) (UniProt P35869); assay: qHTS assay to identify small molecule that activate the aryl hydrocarbon receptor (AhR) signaling pathway (AID 743085);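 further: HG2L7.5c1 human HepG2 liver cells with stably integrated DRE-driven firefly reporter; series mostly up to about 70 µM; nearly all actives have a fitted effect of over 15% in size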
Chain of Aryl hydrocarbon receptor (Homo sapiens) (P35869 whole entry, looked up): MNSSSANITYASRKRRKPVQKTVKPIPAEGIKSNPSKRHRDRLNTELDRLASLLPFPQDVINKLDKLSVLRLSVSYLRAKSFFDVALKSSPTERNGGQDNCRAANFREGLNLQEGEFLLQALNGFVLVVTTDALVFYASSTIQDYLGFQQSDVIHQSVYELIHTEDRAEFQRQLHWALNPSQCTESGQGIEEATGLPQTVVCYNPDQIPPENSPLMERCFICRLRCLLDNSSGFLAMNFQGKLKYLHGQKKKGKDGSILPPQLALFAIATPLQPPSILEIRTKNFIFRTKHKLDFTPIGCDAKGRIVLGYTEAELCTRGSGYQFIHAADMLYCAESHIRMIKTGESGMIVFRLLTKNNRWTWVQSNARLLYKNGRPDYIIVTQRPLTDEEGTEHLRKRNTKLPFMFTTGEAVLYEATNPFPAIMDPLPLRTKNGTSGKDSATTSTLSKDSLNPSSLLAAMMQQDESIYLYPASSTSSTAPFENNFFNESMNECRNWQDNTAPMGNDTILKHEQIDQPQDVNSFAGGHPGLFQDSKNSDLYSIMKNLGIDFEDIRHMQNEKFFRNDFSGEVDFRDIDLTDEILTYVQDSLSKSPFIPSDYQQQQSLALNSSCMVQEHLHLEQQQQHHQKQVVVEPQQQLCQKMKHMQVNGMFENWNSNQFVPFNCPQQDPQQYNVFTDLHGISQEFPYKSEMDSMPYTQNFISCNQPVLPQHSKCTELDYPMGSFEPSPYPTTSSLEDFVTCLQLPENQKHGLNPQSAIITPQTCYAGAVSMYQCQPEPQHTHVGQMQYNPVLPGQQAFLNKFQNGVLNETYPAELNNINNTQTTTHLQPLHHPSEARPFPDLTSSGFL
In short: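 HepG2 cells (HG2L7.5c1) stably carrying a firefly luciferase reporter driven by 20 dioxin responsive elements were exposed to compound for 24 h at 37C after a 5 h settling period; luminescence rise (ONE-Glo) indicated activation.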

[3] = qHTS assay to identify small molecule that activate the aryl hydrocarbon receptor (AhR) signaling pathway - cell viability counter screen (AID 743086);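 further: HepG2 liver cells carrying the AhR DRE luciferase reporter; series mostly up to about 70 µM; nearly all actives have a fitted effect of over 45% in size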
In short: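 HepG2-AhR-luc (HG2L7.5c1) cells, 4000/well, treated 24 h at 37 C with compound; viability measured as CellTiter-Fluor fluorescence after 30 min in the same wells as the luciferase read.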

[4] = target: Peroxisome proliferator-activated receptor gamma (Homo sapiens) (UniProt P37231); assay: qHTS assay to identify small molecule agonists of the peroxisome proliferator-activated receptor gamma (PPARg) signaling pathway (AID 743094; active means well fitted activation curve with a large enough effect in the signal ratio in the repeat runs, not every such curve was filed as active; the % refers to the signal ratio)
Chain of Peroxisome proliferator-activated receptor gamma (Homo sapiens) (P37231 whole entry, looked up): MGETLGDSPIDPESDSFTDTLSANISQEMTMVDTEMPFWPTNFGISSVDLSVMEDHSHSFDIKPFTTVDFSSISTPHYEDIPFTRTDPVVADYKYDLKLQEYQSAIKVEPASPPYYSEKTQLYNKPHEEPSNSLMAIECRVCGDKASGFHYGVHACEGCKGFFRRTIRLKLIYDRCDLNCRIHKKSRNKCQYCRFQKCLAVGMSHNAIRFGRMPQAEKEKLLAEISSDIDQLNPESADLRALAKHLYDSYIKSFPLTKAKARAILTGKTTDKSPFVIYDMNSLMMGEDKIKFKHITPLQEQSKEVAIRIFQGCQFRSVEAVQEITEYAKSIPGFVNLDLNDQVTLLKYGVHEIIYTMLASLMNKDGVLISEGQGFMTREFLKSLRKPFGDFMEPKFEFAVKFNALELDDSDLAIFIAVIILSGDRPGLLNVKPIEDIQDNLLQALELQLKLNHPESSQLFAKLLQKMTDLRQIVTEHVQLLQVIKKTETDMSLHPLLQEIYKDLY
In short: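 Stably transfected HEK293H cells (GeneBLAzer PPARg UAS-bla) were incubated with test substances for 17 h at 37C after a 5 h pre-incubation; beta-lactamase activity was then detected by FRET substrate fluorescence.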

[5] = target: Peroxisome proliferator-activated receptor gamma (Homo sapiens) (UniProt P37231); assay: qHTS assay to identify small molecule antagonists of the peroxisome proliferator-activated receptor gamma (PPARg) signaling pathway (AID 743191; calls by dose curve; further: series mostly up to about 63 µM; nearly all actives have a fitted effect of over 30% in size)
In short: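 GeneBLAzer PPARg UAS-bla HEK293H cells, 5 h post-plating, exposed to compounds 17 h at 37C. LiveBLAzer B/G FRET substrate added for 1 h at room temperature; beta-lactamase reporter read by fluorescence intensity.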

[6] = qHTS assay to identify small molecule antagonists of the peroxisome proliferator-activated receptor gamma (PPARg) signaling pathway - cell viability counter screen (AID 743194); further: nearly all actives have a fitted effect of over 55% in size
In short: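 Cytotoxicity counter screen in PPARg-bla HEK293H cells, same wells as reporter assay. Compounds plus 50 nM rosiglitazone (final) for 17 h at 37 C, then viability read by CellTiter-Glo luminescence.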

[7] = qHTS assay for small molecule agonists of the antioxidant response element (ARE) signaling pathway (AID 743202; active means well fitted activation curve with a large enough effect in the signal ratio in the repeat runs, not every such curve was filed as active; the % refers to the signal ratio)
In short: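 Agonist mode reporter screen: HepG2 cells with ARE-controlled beta-lactamase are incubated with test compounds for 16 h at 37 C, and beta-lactamase activity is measured as fluorescence of cleaved B/G FRET substrate.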

[8] = qHTS assay for small molecule agonists of the antioxidant response element (ARE) signaling pathway - cell viability counter screen (AID 743203; calls by dose curve; further: nearly all actives have a fitted effect of over 55% in size)
In short: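 Cells (ARE-bla HepG2, 2,000/well) receive DMSO-dissolved compounds after a 5 hrs rest. Plates incubate 16 hrs at 37C/5% CO2. CellTiter-Glo luminescence is then recorded after 30 min at room temperature.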

[9] = qHTS assay for small molecule activators of the heat shock response signaling pathway - cell viability counter screen (AID 743209); further: nearly all actives have a fitted effect of over 50% in size
In short: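 Quantitative HTS format, Tox21 10K library. HeLa cells carrying an HSE-driven beta-lactamase reporter were treated 5 h at 37 C, then assessed for viability by CellTiter-Glo luminescence.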

[10] = qHTS assay for small molecule activators of the heat shock response signaling pathway (AID 743210; active means well fitted activation curve with a large enough effect in the signal ratio in the repeat runs, with a control signal flat, not every such curve was filed as active; the % refers to the signal ratio;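 further: HeLa cells with beta-lactamase reporter driven by heat shock elements; series mostly up to about 63 µM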)
In short: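 Quantitative high-throughput format using an engineered HeLa line in which heat shock response elements drive beta-lactamase; after 5 h with compound, cells received a B/G FRET substrate and fluorescence was read.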

[11] = qHTS assay to identify small molecule antagonists of the peroxisome proliferator-activated receptor delta (PPARd) signaling pathway - cell viability counter screen (AID 743213); further: nearly all actives have a fitted effect of over 50% in size
In short: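 CellTiter-Glo was added to PPARd-bla HEK293H wells following 17 h compound treatment in the presence of 300 nM L165041. Luminescence was recorded after 30 min at room temperature.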

[12] = qHTS assay to identify small molecule agonists of the farnesoid-X-receptor (FXR) signaling pathway - cell viability counter screen (AID 743218); further: nearly all actives have a fitted effect of over 45% in size
In short: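 In GeneBLAzer FXR-UAS-bla HEK 293T cells, compounds act for 16 h at 37 C. Cell viability is then scored in the reporter wells by CellTiter-Glo, 30 min at RT, luminescence.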

[13] = target: Vitamin D3 receptor (Homo sapiens) (UniProt P11473); assay: qHTS assay to identify small molecule agonists of the vitamin D receptor (VDR) signaling pathway (AID 743222; calls by dose curve)
Chain of Vitamin D3 receptor (Homo sapiens) (P11473 whole entry, looked up): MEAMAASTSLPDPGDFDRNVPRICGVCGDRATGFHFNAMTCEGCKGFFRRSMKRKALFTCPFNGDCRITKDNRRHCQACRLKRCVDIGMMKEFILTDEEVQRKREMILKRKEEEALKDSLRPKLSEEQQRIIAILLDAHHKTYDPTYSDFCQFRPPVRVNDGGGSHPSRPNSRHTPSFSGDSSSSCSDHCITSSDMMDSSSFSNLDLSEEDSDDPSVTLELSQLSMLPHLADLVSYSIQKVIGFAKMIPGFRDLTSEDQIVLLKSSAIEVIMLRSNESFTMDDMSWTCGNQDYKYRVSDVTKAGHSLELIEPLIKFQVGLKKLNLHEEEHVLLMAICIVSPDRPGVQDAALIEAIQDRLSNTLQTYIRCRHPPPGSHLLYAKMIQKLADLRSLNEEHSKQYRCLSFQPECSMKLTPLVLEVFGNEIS
In short: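 Agonist activity measured in VDR-bla reporter cells. Exposure 16 h, 37C, 5% CO2; detection by B/G FRET substrate, 2 h RT.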

[14] = qHTS assay to identify small molecule agonists of the peroxisome proliferator-activated receptor delta (PPARd) signaling pathway - cell viability counter screen (AID 743211); further: nearly all actives have a fitted effect of over 55% in size
In short: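 PPARd-bla HEK293H cells (UAS-beta-lactamase reporter) were treated with compounds for 17 h at 37 C. Viability was then read in the same wells by CellTiter-Glo luminescence after 30 min at room temperature.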

[15] = target: Peroxisome proliferator-activated receptor delta (Homo sapiens) (UniProt Q03181); assay: qHTS assay to identify small molecule agonists of the peroxisome proliferator-activated receptor delta (PPARd) signaling pathway (AID 743212; calls by dose curve)
Chain of Peroxisome proliferator-activated receptor delta (Homo sapiens) (Q03181 whole entry, looked up): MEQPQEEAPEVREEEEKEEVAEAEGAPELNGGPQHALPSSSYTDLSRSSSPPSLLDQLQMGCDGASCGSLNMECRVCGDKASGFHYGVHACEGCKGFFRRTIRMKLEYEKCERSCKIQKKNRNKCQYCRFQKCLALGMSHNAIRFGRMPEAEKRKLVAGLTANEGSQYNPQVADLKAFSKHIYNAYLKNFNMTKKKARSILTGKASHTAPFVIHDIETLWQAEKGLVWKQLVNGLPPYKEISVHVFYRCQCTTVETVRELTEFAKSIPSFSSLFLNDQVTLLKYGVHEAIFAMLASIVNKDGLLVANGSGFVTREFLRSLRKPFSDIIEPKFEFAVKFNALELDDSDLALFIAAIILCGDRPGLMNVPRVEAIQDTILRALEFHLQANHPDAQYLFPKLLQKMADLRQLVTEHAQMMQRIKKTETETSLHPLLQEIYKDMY
In short: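 Quantitative high-throughput agonist screen in a HEK293H beta-lactamase reporter line under UAS control. Compounds in DMSO, at 37 C. Fluorescence read after 2 h with FRET substrate at room temperature.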

[16] = target: Peroxisome proliferator-activated receptor delta (Homo sapiens) (UniProt Q03181); assay: qHTS assay to identify small molecule antagonists of the peroxisome proliferator-activated receptor delta (PPARd) signaling pathway (AID 743215; active means well fitted inhibition curve with a large enough effect in the signal ratio in the repeat runs, not every such curve was filed as active; the % refers to the signal ratio;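 further: cells stimulated with agonist L165041 at 300 nM final during compound exposure; series mostly up to about 62 µM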)
In short: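 Antagonist-mode beta-lactamase reporter screen: HEK293H cells with UAS-bla under PPARd control, stimulated by 300 nM L165041 (final) alongside test compound for 17 h at 37 C, then FRET fluorescence after 2 h substrate incubation.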

[17] = qHTS assay to identify small molecule antagonists of the farnesoid-X-receptor (FXR) signaling pathway - cell viability counter screen (AID 743221; active means well fitted cell-killing curve with a large enough effect in the repeat runs, not every such curve was filed as active; further: nearly all actives have a fitted effect of over 50% in size)
In short: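 FXR-UAS-bla HEK 293T cells were treated with test compounds plus chenodeoxycholic acid (50 uM final) for 16 h at 37 C. Cell viability in the same wells was then read as CellTiter-Glo luminescence after 30 min at room temperature.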

[18] = target: Vitamin D3 receptor (Homo sapiens) (UniProt P11473); assay: qHTS assay to identify small molecule antagonists of the vitamin D receptor (VDR) signaling pathway (AID 743223; active means well fitted inhibition curve with a large enough effect in the signal ratio in the repeat runs, not every such curve was filed as active; the % refers to the signal ratio)
In short: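 VDR-bla cells were plated, incubated 4 h at 37C, then given compound and 1alpha,25-dihydroxyvitamin D3 (3 nM final). After 16 h at 37C, LiveBLAzer B/G FRET substrate was added for 2 h at room temperature and fluorescence read.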

[19] = target: Bile acid receptor (Homo sapiens) (UniProt Q96RI1); assay: qHTS assay to identify small molecule antagonists of the farnesoid-X-receptor (FXR) signaling pathway (AID 743217; active means well fitted inhibition curve with a large enough effect in the signal ratio in the repeat runs, not every such curve was filed as active; the % refers to the signal ratio)
Chain of Bile acid receptor (Homo sapiens) (Q96RI1 whole entry, looked up): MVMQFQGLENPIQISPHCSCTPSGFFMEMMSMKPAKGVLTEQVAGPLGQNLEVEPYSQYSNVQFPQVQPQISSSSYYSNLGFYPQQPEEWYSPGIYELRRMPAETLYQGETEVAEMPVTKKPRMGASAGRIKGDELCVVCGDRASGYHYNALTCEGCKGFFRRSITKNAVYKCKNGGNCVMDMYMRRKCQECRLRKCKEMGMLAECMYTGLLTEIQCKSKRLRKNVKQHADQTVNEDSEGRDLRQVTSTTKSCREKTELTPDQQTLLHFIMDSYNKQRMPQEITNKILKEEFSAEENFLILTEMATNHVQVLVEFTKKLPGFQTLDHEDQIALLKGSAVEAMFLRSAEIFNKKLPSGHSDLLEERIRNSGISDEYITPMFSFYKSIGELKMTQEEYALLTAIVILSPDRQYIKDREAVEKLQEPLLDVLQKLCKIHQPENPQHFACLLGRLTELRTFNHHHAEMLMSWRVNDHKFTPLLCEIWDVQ
In short: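 Beta-lactamase reporter under UAS control in HEK 293T cells; compound exposure 16 h at 37 °C in the presence of chenodeoxycholic acid (50 uM final); signal from B/G FRET substrate after 2 h at room temperature.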

[20] = target: Bile acid receptor (Homo sapiens) (UniProt Q96RI1); assay: qHTS assay to identify small molecule agonists of the farnesoid-X-receptor (FXR) signaling pathway (AID 743220; active means well fitted activation curve with a large enough effect in the signal ratio in the repeat runs, not every such curve was filed as active; the % refers to the signal ratio)
In short: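 Beta-lactamase reporter under UAS control in GeneBLAzer FXR HEK 293T cells (5000/well) measured with LiveBLAzer FRET substrate after 2 h at room temperature. Compound exposure lasted 16 h at 37C.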

Measured: Potency

CC(C)(CO)[N+](=O)[O-]
inactive: [1] | [2] | [3] | [4] | [5] | [6] | [7] | [8] | [9] | [10] | [11] | [12] | [13]

CC(CSC(=O)c1ccccc1)C(=O)N1C[C@@H](Sc2ccccc2)C[C@H]1C(=O)O (some centres undefined)
inactive: [1] | [2] | [3] | [4] | [5] | [6] | [7] | [8] | [9] | [10] | [14] | [15] | [11] | [16] | [12] | [17]

Cc1[nH]c(C)c(Cl)c(=O)c1Cl
inactive: [1] | [2] | [3] | [4] | [5] | [6] | [7] | [8] | [9] | [14] | [15] | [16] | [12] | [17] | [13] | [18]

CCN(CC)CCOC(=O)C(Cc1cccc2ccccc12)CC1CCCO1 (centres undefined)
inactive: [1] | [2] | [3] | [4] | [5] | [6] | [7] | [8] | [9] | [14] | [11] | [17] | [13] | [18]

CC(C)(COC(=O)c1ccccc1)COC(=O)c1ccccc1
inactive: [1] | [2] | [3] | [4] | [5] | [6] | [7] | [8] | [9] | [11] | [16] | [17] | [13]

CC(=O)NO
inactive: [1] | [2] | [3] | [4] | [5] | [7] | [8] | [9] | [10] | [14] | [11] | [12] | [13] | [18]

NCC(=O)O
inactive: [1] | [2] | [3] | [4] | [5] | [7] | [8] | [9] | [14] | [15] | [11] | [16] | [17] | [13] | [18]

CNC(=O)CN(CCN(CCN(CC(=O)[O-])CC(=O)NC)CC(=O)[O-])CC(=O)[O-].O.[Gd+3]
inactive: [1] | [2] | [3] | [4] | [5] | [7] | [8] | [9] | [14] | [16] | [12] | [17] | [13] | [18]

NCCCN1CCOCC1
inactive: [1] | [2] | [3] | [4] | [5] | [6] | [8] | [9] | [10] | [14] | [11] | [16] | [19] | [12] | [20] | [17] | [13] | [18]

CCC(Cl)CCC(Cl)C(Cl)CC(Cl)C(Cl)C(Cl)CCl (centres undefined)
inactive: [1] | [2] | [3] | [4] | [5] | [6] | [8] | [9] | [19] | [20] | [18]

CCCCCCCC/C=C\CCCCCCCC(=O)OCC
inactive: [1] | [2] | [3] | [4] | [5] | [8] | [9] | [10] | [14] | [15] | [12] | [13] | [18]

NCC(=O)CCC(=O)O
inactive: [1] | [2] | [3] | [4] | [5] | [6] | [8] | [9] | [10] | [14] | [11] | [19] | [12] | [20] | [13] | [18]

CCCCCCCCCCCCN1CCCCCC1=O
inactive: [1] | [2] | [3] | [4] | [5] | [6] | [8] | [15] | [11] | [19] | [12] | [20] | [13]

COc1ccc(C(=O)N2CCN(CC(=O)N3CCOCC3)CC2)cc1
inactive: [1] | [2] | [3] | [4] | [5] | [6] | [7] | [8] | [10] | [11] | [12] | [17] | [13] | [18]

COCC(C)OC(C)=O (centres undefined)
inactive: [1] | [2] | [3] | [4] | [5] | [6] | [8] | [9] | [10] | [11] | [16] | [19] | [20] | [17] | [13] | [18]

CCOC(=O)Cc1cccc2ccccc12
inactive: [1] | [2] | [3] | [4] | [5] | [6] | [7] | [8] | [9] | [11] | [12] | [17] | [13] | [18]

CCCCCCCCCCO[C@@H]1O[C@H](CO)[C@@H](O)[C@H](O)[C@H]1O
inactive: [1] | [2] | [3] | [4] | [5] | [6] | [8] | [9] | [10] | [14] | [16] | [17] | [13] | [18]
